Out of some 68,000 compounds screened, about 2,700 (4%) showed an effect of 50% or more. Many of the other results were omitted from the sample, so strong results are more common in it than they were.

We go through 53 compounds from ChEMBL document CHEMBL4513216, “Probing the Open Global Health Chemical Diversity Library for Multistage-Active Starting Points for Next-Generation Antimalarials” (ACS Infect Dis, 2020).

The subject of this experiment is Plasmodium berghei. The experiment in a line: Screen against P. berghei liver stage (PbLuc), transformed with Luciferase, at 2uM. The experiment is classed as functional, HepG2. The following applies: tested at 2 uM.
Consider `COc1ccc(Cl)cc1CS(=O)(=O)Cc1nc(C2CC2)no1`, for which the INHIBITION was found to be 7.46%.

In the case of `CC(O)(CNC(=O)NCc1cccc(-n2cncn2)c1)c1ccco1` (stereo not drawn), the INHIBITION is recorded as -33.81%.

As to `CCc1ccc(CCNc2ncnc3c2CCN(C(=O)C2CC2)C3)cc1`, the INHIBITION is 55.66%.

On to `Cc1nn(C)cc1CN1C[C@H]2CC[C@@H](C1)N(Cc1c(C)noc1C)C2=O`, for which the INHIBITION stood at 35.46%.

`CCn1ccnc1CN1CCCC1c1c(C)nn(C)c1OC` (stereo not drawn): the INHIBITION is given as -69.19%.

On to `COc1ccc(C2CCCCCN2S(N)(=O)=O)cc1` (stereo not drawn), for which the INHIBITION was -16.65%.

As to `COc1cc(CCC(=O)NC(C)C)ccc1OCC(F)(F)F`, the INHIBITION is recorded as -56.02%.

As for `CN(C)C[C@@H]1CCC[C@@H]2CN(c3nccc(C(F)(F)F)n3)C[C@@H]21`, the INHIBITION is on record as 16.87%.

In the case of `N#Cc1ncn(CCC(=O)Nc2cccc(Cl)c2)n1`, the INHIBITION is 7.13%.

For the compound `Cc1cc(-c2cc(S(=O)(=O)N3C[C@H](C4CC4)[C@@H](N)C3)c(C)s2)on1`, the INHIBITION was 14.95%.

Take `Cc1nn(-c2ccccc2)c(C)c1CC(=O)NC1CC(=O)N(C)C1` (stereo not drawn): the INHIBITION is given as 59.03%.

`CN1C(=O)[C@@H]2CC[C@H]1CN(C(=O)Nc1cccc3ccccc13)C2`: the INHIBITION is recorded as -110.62%.

Consider `COC1COC2(CCN(Cc3ccc4c(c3)OCO4)CC2)C1` (stereo not drawn), for which the INHIBITION came out at 22.16%.

With `c1cnnc(N2CCCC(NCc3cccc4c3OCO4)C2)c1` (stereo not drawn), the INHIBITION is listed as -9.98%.

As for `COC1COC2(CCN(Cc3cccc(Cl)c3)CC2)C1` (stereo not drawn), the INHIBITION is reported as 23.81%.

On to `COCCN1CCc2cc(C(=O)NCC3CC3)c(NC(C)C)nc2CC1`, for which the INHIBITION was determined as 25.35%.

Consider `CN(Cc1ccc(Cl)s1)C(=O)NCCC(=O)N1CCCCCC1`, for which the INHIBITION turned out to be -12.84%.

Regarding `CN1CCCN(C[C@@H]2CN(c3nc(C(N)=O)cs3)C[C@@H]2CO)CC1`, the INHIBITION is 19.56%.

With `CC(C)c1nn(C)c(N(C)C)c1CNCc1ccc2c(c1)OCCO2`, the INHIBITION amounted to 66.2%.

Consider `Cc1noc(C(C)C)c1C(=O)N1CCC(n2cccn2)CC1`, for which the INHIBITION is listed as 22.57%.

With `C1CN(CC2CC2)C(COCC2CC2)c2nnn(CC3CC3)c21` (stereo not drawn), the INHIBITION stood at 61.44%.

For `COC(=O)Cn1ccc(NS(=O)(=O)c2ccc3c(c2)CCC3)n1`, the INHIBITION is given as 53.98%.

With `CC1CN(CC(=O)Nc2nncs2)CCN1Cc1nccn1C` (stereo not drawn), the INHIBITION was -11.91%.

`Cc1nn(C)c(C)c1-c1cnc(C2CCCN(S(C)(=O)=O)C2)cn1` (stereo not drawn): the INHIBITION is on record as 51.15%.

For `OCC(CO)N1CCC(c2nnc(Cn3ccnc3)n2C2CC2)CC1`, the INHIBITION is 32.26%.

For the compound `CCc1cnc(C)nc1N(C)CCCc1cnn(C)c1`, the INHIBITION was -32.88%.

Regarding `CN(CCOc1ccc(F)cc1)S(=O)(=O)c1cnn(C)c1`, the INHIBITION is on record as -11.34%.

As for `Cc1ccc(CN2CCOC3(COCCN(C(C)C)C3)C2)s1` (stereo not drawn), the INHIBITION came to -9.22%.

For `O=C(OC1CCC1)c1ncccc1C(F)(F)F`, the INHIBITION stood at 46.63%.

As to `Cc1cccc(CN2CC[C@@H]3[C@@H]2CCN3C(=O)c2cnoc2C)n1`, the INHIBITION is recorded as -15.6%.

For `CNC(=O)c1ccnc(CC2COc3c(cccc3OC)C2)c1` (stereo not drawn), the INHIBITION is recorded as -12.13%.

For the compound `Cc1c(C(=O)NCC(C)(C)S(C)(=O)=O)cccc1-c1ccccn1`, the INHIBITION was -62.92%.

On to `Cc1nc(NC(=O)CNC(=O)c2c(F)cccc2Cl)n[nH]1`, for which the INHIBITION came to 9.5%.

In the case of `CC(NC(=O)c1ccc(Cl)cc1)c1nnc(SCC(=O)O)n1C` (stereo not drawn), the INHIBITION is recorded as 4.37%.

For `O=c1c(S(=O)(=O)N2CCCC2)cccn1Cc1ccccc1Cl`, the INHIBITION worked out at 52.89%.

For `COc1ccccc1N1CCN(C(=O)COc2c(C)occc2=O)CC1`, the INHIBITION came out at -24.81%.

Regarding `CS(=O)(=O)N1CCN(C(=O)c2cncs2)CC(C(N)=O)C1` (stereo not drawn), the INHIBITION was -33.32%.

As to `Cc1cc(C)c(C(=O)N2CCCC(O)(CN3CCCC3)C2)cc1C` (stereo not drawn), the INHIBITION turned out to be 79.79%.

On to `CNS(=O)(=O)CCCN1CCCCCC1c1ccc(C)o1` (stereo not drawn), for which the INHIBITION is listed as 60.13%.

Consider `N#Cc1c(F)cccc1NCCCOCC1CCOC1` (stereo not drawn), for which the INHIBITION is -39.57%.

For the compound `CNC(=O)CN1CCOCC12CCN(C(=O)c1ccccc1)CC2`, the INHIBITION is -41.11%.

For the compound `CCS(=O)(=O)c1ncc(CN(C)C)n1Cc1ccccc1`, the INHIBITION came out at -2.93%.

On to `O=C(Nc1nc(-c2ccccc2)ns1)N1CCN(C(=O)C2CC2)CC1`, for which the INHIBITION was found to be 7.3%.

On to `CCc1nc(CN2CCN(C(=O)CCc3ccccc3)CC2)cs1`, for which the INHIBITION was found to be 36.32%.

In the case of `CNC(=O)c1n[nH]c2c1C(c1cccc3c1OC(C)(C)C3)CC(=O)N2` (stereo not drawn), the INHIBITION is given as 48.21%.

As for `CN(C)Cc1ccccc1CN(C)C(=O)c1ccoc1`, the INHIBITION is recorded as 16.49%.

Consider `c1cc(CN2Cc3nccn3CC(Cn3cncn3)C2)ccn1` (stereo not drawn), for which the INHIBITION was -6.68%.

Take `O=S(=O)(C1CC1)N1CCc2onc(COc3ccccn3)c2C1`: the INHIBITION is 16.03%.

On to `O=C1CCCC2=Nc3nonc3NC(c3ccc(Cl)cc3Cl)C12` (stereo not drawn), for which the INHIBITION came out at -53.9%.

As to `N#Cc1nc(COc2ccc3c(c2)OCO3)oc1N1CCCCCC1`, the INHIBITION turned out to be 18.85%.

For `CCc1noc(C(C)N2CCC(C(=O)Nc3cnn(CC)c3)CC2)n1` (stereo not drawn), the INHIBITION was -56.72%.

Turning to `NC(=O)CSCCC(=O)NCC1CC1`, the INHIBITION was 37.87%.

In the case of `Cc1ccc(CN2CC[C@H]3CO[C@H](CN4CCN(C)CC4)[C@H]3C2)o1`, the INHIBITION is reported as 16.78%.
